From PubChem BioAssay
Calls of active or inactive are those of the source. Unless noted, the rule behind the calls is not given here.

Assays:
[1] = test system: Wnt5a (protein binding on small-molecule microarray); assay: small molecules binding Wnt5a protein – biophysical, small-molecule microarray, 635/667 nm fluorescence, primary screen (AID 1142); settings: 635 nm fluorescence, higher = more signal;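 note: fluorescence read at 667 nm with signal to noise per printed feature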
[2] = ATP-based viability of Huh7 replicon cells – cell-based, CellTiter-Glo luminescence, basal, 48 h, cytotoxicity control for HCV replication inhibitor project, primary screen (AID 1143); settings: higher = more signal, called active from +8 up or from −8 down;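 note: Huh7 hepatoma cells carrying a hepatitis C replication reporter with no stimulus; test concentration not given here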
[3] = Pseudomonas biofilm growth suppression – PAO1 strain, BacTiter-Glo luminescence, LB-PBS, primary screen (AID 1144); settings: P. aeruginosa PAO1 biofilm, 12 h, higher = more signal
[4] = basal CRE-LacZ reporter activity in PC12 – cell-based, unstimulated, primary screen (AID 1145); settings: no forskolin, luminescence, 4.5 h, higher = more signal, called active from +8 up or from −8 down
[5] = forskolin-driven CRE-LacZ activity in PC12 – cell-based, CRE-LacZ reporter, forskolin-stimulated, primary screen (AID 1146); settings: luminescence, 4.5 h, higher = more signal, called active from +8 up or from −8 down;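 note: PC12 cells with 6xCRE LacZ reporter stimulated by forskolin 10 µM; beta-galactosidase reporter signal reflecting CREB driven transcription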
[6] = target: Streptavidin (Streptomyces avidinii) (UniProt P22629); assay: compounds binding control protein streptavidin – biophysical, small-molecule microarray, 635/667 nm fluorescence, artefact control for SMM compound annotation, primary screen (AID 1147); settings: higher = more signal;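 note: signal reflects streptavidin binding to arrayed compounds as a control protein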
Chain of Streptavidin (Streptomyces avidinii) (P22629 whole entry, looked up): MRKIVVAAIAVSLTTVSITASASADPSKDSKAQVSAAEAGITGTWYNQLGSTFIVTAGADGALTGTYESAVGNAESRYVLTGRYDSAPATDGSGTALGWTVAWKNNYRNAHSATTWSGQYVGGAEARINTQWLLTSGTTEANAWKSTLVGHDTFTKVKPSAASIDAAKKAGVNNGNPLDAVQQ

[7] = probe aInhba binding on compound microarray – biochemical, small-molecule microarray, 635/667 nm fluorescence, primary screen (AID 1148); settings: higher = more signal;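 note: score merges 667nm spot fluorescence with signal-to-noise for antibody binding to printed compounds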
Torsin-1A (Homo sapiens) [8] = target: Torsin-1A (Homo sapiens) (UniProt O14656); assay: TOR1A wild-type binding on microarray – cell lysate, small-molecule microarray, lysate, 635/667 nm, primary screen (AID 1149); settings: COS7 hTOR1A-WT lysate, 635 nm fluorescence, higher = more signal
Chain of Torsin-1A (Homo sapiens) (O14656 whole entry, looked up): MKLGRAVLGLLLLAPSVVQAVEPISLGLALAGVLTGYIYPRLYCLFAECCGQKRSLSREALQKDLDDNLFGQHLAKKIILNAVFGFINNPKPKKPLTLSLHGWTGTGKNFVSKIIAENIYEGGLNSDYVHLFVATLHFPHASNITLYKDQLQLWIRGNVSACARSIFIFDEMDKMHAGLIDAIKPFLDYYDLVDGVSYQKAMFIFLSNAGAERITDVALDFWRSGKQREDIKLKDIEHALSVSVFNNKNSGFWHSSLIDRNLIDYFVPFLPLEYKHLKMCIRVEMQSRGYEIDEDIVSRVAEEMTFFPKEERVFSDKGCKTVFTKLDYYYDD

Torsin-1A (Homo sapiens) [9] = target: Torsin-1A (Homo sapiens) (UniProt O14656); assay: torsin A mutant lysate binding on microarrays – cell lysate, small-molecule microarray, COS7 lysate, 635/667 nm fluorescence, primary screen (AID 1150); settings: COS7 hTOR1A mutant lysate, 635 nm fluorescence, higher = more signal;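 note: score pools 667 nm emission and signal to noise measuring lysate protein binding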
[10] = test system: Sonic hedgehog protein (Shh); assay: Sonic hedgehog microarray binding compounds – biochemical, small-molecule microarray, 635/667 nm fluorescence, primary screen (AID 1151); settings: 635 nm fluorescence, higher = more signal;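 note: Shh protein binding to compounds spotted on small-molecule microarray slides; score combines spot fluorescence intensity with signal-to-noise across triplicate slides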
[11] = optical density shifts of acrAB sulA E. coli – strain DRC41, OD650, 48 h, E. coli filamentation inducer project, primary screen (AID 1152); settings: higher = more signal, called active from +8 up or from −8 down;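 note: E. coli MC1000 strain DRC41 lacking acrAB efflux pump and sulA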
[12] = probe aLefty1 binding on compound microarray – biochemical, small-molecule microarray, 635/667 nm fluorescence, primary screen (AID 1153); settings: higher = more signal;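 note: score merges spot fluorescence with signal-to-noise ratio from the scanned slide images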
[13] = plasmodial surface anion channel blockers, osmotic lysis – cell-based, P. falciparum Indochina, OD700, 1 h, primary screen (AID 1154); settings: P. falciparum Indochina infected RBC osmotic lysis, higher = more signal, called active from +8 up or from −8 down
[14] = plasmodial surface anion channel blockers, osmotic lysis – cell-based, P. falciparum Indochina, OD700, 2 h, primary screen (AID 1155);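 note: lysis reports solute entry through the parasite surface anion channel PSAC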; settings: P. falciparum Indochina infected erythrocytes, higher = more signal, called active from +8 up or from −8 down
[15] = changes in parasitized red cell lysis, either direction – P. falciparum Indochina, OD700, 3 h, PSAC antagonist project, primary screen (AID 1156); settings: P. falciparum-infected erythrocytes, osmotic lysis, higher = more signal, called active from +8 up or from −8 down
[16] = plasmodial surface anion channel blockers, osmotic lysis – cell-based, P. falciparum Indochina, OD700, 18 h, primary screen (AID 1157); settings: P. falciparum Indochina infected erythrocytes, osmotic lysis OD700, 18 h; higher = more signal, called active from +8 up or from −8 down
[17] = S6 kinase pathway phospho-S6 level changes – cell-based, A549, cytoblot, luminescence, serum-stimulated, primary screen (AID 1158); settings: 5 h, higher = more signal;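 note: serum-stimulated A549 lung adenocarcinoma cells; signal is phosphorylated S6 detected by cytoblot immunostaining with HRP secondary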
[18] = target: NADPH oxidase 2 (Homo sapiens) (UniProt P04839); assay: compounds shifting NOX2 Amplex Red fluorescence – cell-based, HEK293-NOX2, PMA-stimulated, NOX inhibitor project, primary screen (AID 1159); settings: 45 min, higher = more signal, called active from +8 up or from −8 down; note: test concentration not given here
Chain of NADPH oxidase 2 (Homo sapiens) (P04839 whole entry, looked up): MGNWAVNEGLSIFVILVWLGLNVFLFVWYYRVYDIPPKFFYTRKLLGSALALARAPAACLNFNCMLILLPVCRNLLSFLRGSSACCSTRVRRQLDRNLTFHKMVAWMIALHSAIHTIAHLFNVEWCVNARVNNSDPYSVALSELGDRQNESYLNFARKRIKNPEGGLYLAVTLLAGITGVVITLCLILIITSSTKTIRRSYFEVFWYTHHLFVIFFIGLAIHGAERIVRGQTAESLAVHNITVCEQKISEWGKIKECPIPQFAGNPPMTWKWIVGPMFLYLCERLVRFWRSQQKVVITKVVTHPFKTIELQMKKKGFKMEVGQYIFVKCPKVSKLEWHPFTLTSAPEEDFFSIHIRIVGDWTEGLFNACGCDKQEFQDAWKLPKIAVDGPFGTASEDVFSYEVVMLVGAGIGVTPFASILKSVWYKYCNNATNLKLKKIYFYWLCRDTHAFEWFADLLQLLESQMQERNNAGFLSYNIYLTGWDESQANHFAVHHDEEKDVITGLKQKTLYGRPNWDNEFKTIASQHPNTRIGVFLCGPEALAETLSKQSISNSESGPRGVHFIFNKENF

[19] = target: NADPH oxidase 4 (Homo sapiens) (UniProt Q9NPH5); assay: compounds shifting NOX4 Amplex Red fluorescence – cell-based, HEK293-NOX4, tetracycline-induced, NOX inhibitor project, primary screen (AID 1160); settings: HEK293-NOX4, Amplex Red H2O2 fluorescence, 45 min; higher = more signal, called active from +8 up or from −8 down
Chain of NADPH oxidase 4 (Homo sapiens) (Q9NPH5 whole entry, looked up): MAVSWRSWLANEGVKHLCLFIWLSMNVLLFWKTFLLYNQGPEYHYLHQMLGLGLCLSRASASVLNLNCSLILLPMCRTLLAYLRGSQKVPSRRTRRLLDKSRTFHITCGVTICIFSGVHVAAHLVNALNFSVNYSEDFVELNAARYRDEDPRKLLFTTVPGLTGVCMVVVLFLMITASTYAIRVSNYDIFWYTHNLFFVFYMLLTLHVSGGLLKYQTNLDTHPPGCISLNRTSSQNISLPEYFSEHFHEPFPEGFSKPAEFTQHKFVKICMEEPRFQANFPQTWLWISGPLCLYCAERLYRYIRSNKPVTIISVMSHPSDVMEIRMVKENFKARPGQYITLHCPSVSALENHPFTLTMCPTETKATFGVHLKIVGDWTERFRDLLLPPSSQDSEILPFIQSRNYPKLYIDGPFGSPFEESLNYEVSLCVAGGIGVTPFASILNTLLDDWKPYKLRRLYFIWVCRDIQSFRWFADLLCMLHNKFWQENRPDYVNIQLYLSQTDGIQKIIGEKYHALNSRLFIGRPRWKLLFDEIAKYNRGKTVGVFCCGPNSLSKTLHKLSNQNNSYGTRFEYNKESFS

[20] = target: NADPH oxidase 5 (Homo sapiens) (UniProt Q96PH1); assay: compounds shifting NOX5 Amplex Red fluorescence – cell-based, HEK293-NOX5, NOX inhibitor project, primary screen (AID 1161); settings: HEK293-NOX5, ionomycin, 45 min, higher = more signal
Chain of NADPH oxidase 5 (Homo sapiens) (Q96PH1 whole entry, looked up): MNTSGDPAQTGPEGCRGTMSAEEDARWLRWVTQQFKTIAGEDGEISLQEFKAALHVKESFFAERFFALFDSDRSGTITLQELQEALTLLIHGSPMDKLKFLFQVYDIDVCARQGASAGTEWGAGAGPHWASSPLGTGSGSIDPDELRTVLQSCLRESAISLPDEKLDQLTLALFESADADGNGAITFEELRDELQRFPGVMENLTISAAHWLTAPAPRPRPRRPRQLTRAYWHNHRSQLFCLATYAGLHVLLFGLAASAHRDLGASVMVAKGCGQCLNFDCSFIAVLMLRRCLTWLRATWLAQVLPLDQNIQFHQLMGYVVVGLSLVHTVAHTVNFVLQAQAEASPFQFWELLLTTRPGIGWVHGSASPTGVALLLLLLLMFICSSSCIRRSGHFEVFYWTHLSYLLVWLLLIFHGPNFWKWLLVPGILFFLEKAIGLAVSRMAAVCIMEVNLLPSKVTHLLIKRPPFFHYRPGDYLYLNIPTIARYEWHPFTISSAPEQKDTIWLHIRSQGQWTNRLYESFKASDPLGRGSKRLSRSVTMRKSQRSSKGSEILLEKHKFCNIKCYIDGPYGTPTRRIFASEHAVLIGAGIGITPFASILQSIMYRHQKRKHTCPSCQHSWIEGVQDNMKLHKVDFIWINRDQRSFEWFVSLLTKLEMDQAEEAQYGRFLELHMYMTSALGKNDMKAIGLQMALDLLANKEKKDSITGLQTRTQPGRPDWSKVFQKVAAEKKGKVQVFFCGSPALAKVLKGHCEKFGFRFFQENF

## [N-]=[N+]=Nc1ccccc1[C@@H]1OC(c2ccc(OCCCO)cc2)=N[C@]1(CCS(=O)(=O)c1ccccc1)C(=O)NCCN1CCOCC1
[1]
  composite z-score: 0.391
[2]
  z-score: -4.79 (inactive)
[3]
  z-score: -0.124 (inactive)
[4]
  z-score: 0.549 (inactive)
[5]
  z-score: -1.18 (inactive)
[6]
  composite z-score: 0.637
[7]
  composite z-score: 0.109
Torsin-1A (Homo sapiens) [8]
  composite z-score: 1.13
Torsin-1A (Homo sapiens) [9]
  composite z-score: 1.15
[10]
  composite z-score: -0.252
[11]
  z-score: 0.0992 (inactive)
[12]
  composite z-score: 0.417
[13]
  z-score: 27.4 (active)
[14]
  z-score: 20.8 (active)
[15]
  z-score: 1.9 (inactive)
[16]
  z-score: 0.667 (inactive)
[17]
  z-score: 1.12
[18]
  z-score: -3.49 (inactive)
[19]
  z-score: -0.729 (inactive)
[20]
  z-score: -1.84

## CCOc1cc(C(O)C2C=CC3C(=O)N(C4CCCCC4)C(=O)C3N2Nc2ccc(OC)cc2)ccc1O (stereo not given)
[1]
  composite z-score: 0.0751
[2]
  z-score: -1.26 (inactive)
[3]
  z-score: -0.855 (inactive)
[4]
  z-score: 0.276 (inactive)
[5]
  z-score: -1.51 (inactive)
[6]
  composite z-score: 1.43
[7]
  composite z-score: 0.0808
Torsin-1A (Homo sapiens) [8]
  composite z-score: 0.705
Torsin-1A (Homo sapiens) [9]
  composite z-score: 1.17
[10]
  composite z-score: -0.207
[11]
  z-score: -0.0582 (inactive)
[12]
  composite z-score: 0.666
[13]
  z-score: 6.34 (inactive)
[14]
  z-score: 0.679 (inactive)
[15]
  z-score: 1.04 (inactive)
[16]
  z-score: 0.265 (inactive)
[17]
  z-score: -0.089
[18]
  z-score: -2.2 (inactive)
[19]
  z-score: -3.71 (inactive)
[20]
  z-score: -2.46

## CC(C)N1CC=CC23O[C@@H]4C=CCCOC(=O)C4[C@H]2C(=O)N(CCO)[C@@H]3C1=O (stereo not given in full)
[1]
  composite z-score: -0.496
[2]
  z-score: -0.102 (inactive)
[3]
  z-score: -2.21 (inactive)
[4]
  z-score: -1.99 (inactive)
[5]
  z-score: -0.665 (inactive)
[6]
  composite z-score: -0.516
[7]
  composite z-score: -0.213
Torsin-1A (Homo sapiens) [8]
  composite z-score: 0.862
Torsin-1A (Homo sapiens) [9]
  composite z-score: 0.875
[10]
  composite z-score: -0.0837
[11]
  z-score: 2.1 (inactive)
[12]
  composite z-score: -0.357
[13]
  z-score: 0.326 (inactive)
[14]
  z-score: 0.568 (inactive)
[15]
  z-score: 1.03 (inactive)
[16]
  z-score: 0.406 (inactive)
[17]
  z-score: 0.468
[18]
  z-score: 1.37 (inactive)
[19]
  z-score: 0.509 (inactive)
[20]
  z-score: 1.54

## COCCCNC(=O)[C@]1(Cc2ccccc2N=[N+]=[N-])N=C(c2ccc(OCCCO)cc2)O[C@@H]1c1ccccc1N=[N+]=[N-]
[1]
  composite z-score: 0.497
[2]
  z-score: -4.87 (inactive)
[3]
  z-score: 0.524 (inactive)
[4]
  z-score: 0.432 (inactive)
[5]
  z-score: -1.98 (inactive)
[6]
  composite z-score: 1.25
[7]
  composite z-score: -0.0011
Torsin-1A (Homo sapiens) [8]
  composite z-score: 0.238
Torsin-1A (Homo sapiens) [9]
  composite z-score: 0.605
[10]
  composite z-score: -0.973
[11]
  z-score: -0.279 (inactive)
[12]
  composite z-score: 0.616
[13]
  z-score: 30.8 (active)
[14]
  z-score: 28.7 (active)
[15]
  z-score: 1.41 (inactive)
[16]
  z-score: 7.56 (inactive)
[17]
  z-score: 0.105
[18]
  z-score: -1.23 (inactive)
[19]
  z-score: 0.567 (inactive)
[20]
  z-score: 1.71

## CCOC(=CC(=O)OC)CC(O)c1cccc(Cl)c1 (stereo not given)
[1]
  composite z-score: -0.256
[2]
  z-score: -3.84 (inactive)
[3]
  z-score: 0.114 (inactive)
[4]
  z-score: 0.584 (inactive)
[5]
  z-score: -0.216 (inactive)
[6]
  composite z-score: -0.668
[7]
  composite z-score: -0.204
Torsin-1A (Homo sapiens) [8]
  composite z-score: 1.31
Torsin-1A (Homo sapiens) [9]
  composite z-score: 0.522
[10]
  composite z-score: -0.41
[11]
  z-score: 1.04 (inactive)
[12]
  composite z-score: -0.494
[13]
  z-score: 4.33 (inactive)
[14]
  z-score: 0.101 (inactive)
[15]
  z-score: 0.898 (inactive)
[16]
  z-score: -1.72 (inactive)
[17]
  z-score: 0.979
[18]
  z-score: 0.112 (inactive)
[19]
  z-score: -0.513 (inactive)
[20]
  z-score: -0.131

## O=C1O[C@@H](c2ccccc2)[C@@H](c2ccccc2)N2[C@@H](c3ccc(O)cc3)[C@]3(C(=O)Nc4ccccc43)[C@@H](C(=O)Nc3nc4ccccc4s3)[C@H]12
[1]
  composite z-score: 1.09
[2]
  z-score: -4.19 (inactive)
[3]
  z-score: -1.87 (inactive)
[4]
  z-score: 0.389 (inactive)
[5]
  z-score: -0.0768 (inactive)
[6]
  composite z-score: 0.243
[7]
  composite z-score: -0.128
Torsin-1A (Homo sapiens) [8]
  composite z-score: 0.0151
Torsin-1A (Homo sapiens) [9]
  composite z-score: 0.325
[10]
  composite z-score: 0.183
[11]
  z-score: -0.198 (inactive)
[12]
  composite z-score: -0.209
[13]
  z-score: 1.37 (inactive)
[14]
  z-score: 2.29 (inactive)
[15]
  z-score: -0.492 (inactive)
[16]
  z-score: 1.82 (inactive)
[17]
  z-score: -0.132
[18]
  z-score: 0.642 (inactive)
[19]
  z-score: 0.0436 (inactive)
[20]
  z-score: 0.933

## COCCOC(=O)N1C(=O)[C@@]2(c3cc(C#CC4=CCCCC4)ccc31)[C@H](C(=O)N1CCN(c3ncccn3)CC1)[C@H]1C(=O)O[C@H](c3ccccc3)[C@H](c3ccccc3)N1[C@@H]2c1ccc(O)cc1
[1]
  composite z-score: 0.282
[2]
  z-score: -1.17 (inactive)
[3]
  z-score: -0.13 (inactive)
[4]
  z-score: 0.761 (inactive)
[5]
  z-score: -0.0066 (inactive)
[6]
  composite z-score: 0.45
[7]
  composite z-score: -0.0736
Torsin-1A (Homo sapiens) [8]
  composite z-score: 0.714
Torsin-1A (Homo sapiens) [9]
  composite z-score: 0.296
[10]
  composite z-score: 1.5
[11]
  z-score: -0.386 (inactive)
[12]
  composite z-score: 0.315
[13]
  z-score: 1.65 (inactive)
[14]
  z-score: 1.5 (inactive)
[15]
  z-score: 0.116 (inactive)
[16]
  z-score: 0.824 (inactive)
[17]
  z-score: 1.13
[18]
  z-score: 1.11 (inactive)
[19]
  z-score: 0.482 (inactive)
[20]
  z-score: 1.2

## CC[C@H]1C2=C3C(CC[C@H]4C(OCc5ccc(F)cc5C(F)(F)F)OC[C@](C)([C@@H]34)N(C(=O)OC(C)(C)C)C2)C2COC(=O)OCC21 (stereo not given in full)
[1]
  composite z-score: 0.0641
[2]
  z-score: -2.57 (inactive)
[3]
  z-score: 0.265 (inactive)
[4]
  z-score: 0.576 (inactive)
[5]
  z-score: 0.204 (inactive)
[6]
  composite z-score: 1.44
[7]
  composite z-score: 0.0003
Torsin-1A (Homo sapiens) [8]
  composite z-score: 0.246
Torsin-1A (Homo sapiens) [9]
  composite z-score: 0.666
[10]
  composite z-score: 0.0392
[11]
  z-score: -2.17 (inactive)
[12]
  composite z-score: 0.513
[13]
  z-score: 1.28 (inactive)
[14]
  z-score: 0.584 (inactive)
[15]
  z-score: 1.63 (inactive)
[16]
  z-score: 0.91 (inactive)
[17]
  z-score: -0.445
[18]
  z-score: -0.582 (inactive)
[19]
  z-score: -1.74 (inactive)
[20]
  z-score: -1.5
